This passage reports max response, Potency and outcome results from PubChem BioAssay (NCATS).

Several values for one entry are separate records, joined by “and”; a condition that tells them apart may be missing. Identical values can stand only once. Results filed as inconclusive are left out. Values without a mark were called inactive. Activity calls are given as the source filed them. Calls come from the whole dose curve; as a rule, active = well fitted curve in the direction sought with a large enough effect; inconclusive = small, poorly fitted or top-dose-only effect, or another doubt; inactive = no such curve, though single readings can be large; an effect the other way counts as inactive or inconclusive.

Assay [1] is described as follows: qHTS assay for cell viability of HEK293 cells (AID 743288). Note: % is set by controls: 0 for no effect and ±100 for the full control effect; nearly all actives have a fitted effect of over 50% in size. Conditions: ATP luminescence (CellTiter-Glo), 18 h; max response: stronger effect = lower value. Put shortly:
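HEK293, 18 h, 37 C, ATP luminescence. Cells at 2,000/well were allowed at least 5 h to settle before dosing; CellTiter-Glo developed 30 min at RT.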

A short description of assay [2]: qHTS assay for cell viability of the p53RE-bla HCT-116 cell line (AID 743292). Note: % is set by controls: 0 for no effect and ±100 for the full control effect; nearly all actives have a fitted effect of over 55% in size. Put shortly: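 Luminescent ATP quantitation (CellTiter-Glo) served as the viability read-out; reagent was added after 16 h compound exposure at 37 C and read after 30 min at room temperature. Cells: p53RE-bla HCT-116, 4,000 per well.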
Assay [3] in a line: qHTS assay to identify small molecule inhibitors of chordoma cells - UCH-1 (AID 1259355). Note: % is set by controls: 0 for no effect and ±100 for the full control effect; nearly all actives have a fitted effect of over 55% in size. In short, it runs like this:
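A 48hr growth-inhibition format: each drug tested at 15 concentrations together with added auranofin, camptothecin, doxorubicin, rubitecan and topotecan, with cell viability quantified as CellTiter-Glo luminescence.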
In general terms: In qHTS, concentration-response curves come from the screen itself.

Assay [4] in a line: qHTS assay to identify small molecule inhibitors of chordoma cells - UCH-2 (AID 1259356). Note: series mostly up to about 46 µM; % is set by controls: 0 for no effect and ±100 for the full control effect.
A short description of assay [5]: P-glycoprotein substrates identified in KB-8-5-11 adenocarcinoma cell line, qHTS therapeutic library screen (AID 1346987). Note: nearly all actives have a fitted effect of over 65% in size. Note: potency is the fitted concentration of half-maximal effect. In short, it runs like this: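 In this qHTS, P-gp-rich KB-8-5-11 cells received library compounds across a concentration range. Viability was quantified by luminescence after 72 h at 37 degree C.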
Assay [6] can be described thus: qHTS Assay for Identifying Gametocytocidal Compounds (AID 743244).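 Note: % is set by controls: 0 for no effect and ±100 for the full control effect; actives lower the fluorescent signal which means gametocytes are killed.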 Conditions: P. falciparum 3D7 stage III-V gametocytes, alamarBlue, 72 h; max response: stronger effect = lower value. In short, it runs like this:
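Stage III–V gametocytes of P. falciparum 3D7 were seeded at 20,000 cells/well onto pre-dispensed compounds. After 72 h, 37 °C, 5% CO2, alamarBlue was added for another 24 h.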

The nature of assay [7]: P-glycoprotein substrates identified in KB-3-1 adenocarcinoma cell line, qHTS therapeutic library screen (AID 1346986). Note: nearly all actives have a fitted effect of over 60% in size. Put shortly: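 Using luminescence to quantify ATP, parental and P-gp-overexpressing KB cells were compared after 72 h compound titration. KB-8-5-11 was also run with the P-gp inhibitor tariquidar.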

For `CCOP(=O)(OCC)O/C(=C/Cl)c1ccc(Cl)cc1Cl`, the max response in assay [1] is -28.5% and -27.3%. For the same compound, the Potency entry in assay [2], in assay [3] and in assay [4] was “inactive” throughout. For the same compound, the Potency in assay [5] is 10.3 µM (active).
Consider `CNC(=O)Oc1ccccc1C(=O)Nc1ccccc1`, for which, in assay [6], the max response is 8.96%. Also, the Potency entry in assay [3] and in assay [4] was “inactive” throughout.
For the compound `C[N+]1(C)CCCCC1COC(=O)C(O)(c1ccccc1)c1ccccc1` (centres undefined), the max response in assay [6] was -10.4%. Moreover, the Potency result in assay [3] and in assay [4] was “inactive” in each case.
On to `CC(C)Nc1ccc(Nc2ccccc2)cc1`, for which the Potency result in assay [2], in assay [3] and in assay [4] was “inactive” in each case. Besides, the Potency in assay [5] was 20.6 µM (active).
For the compound `Cc1cc(C)cc(C(=O)OC2C[C@H]3CC[C@@H](C2)N3C)c1` (some centres undefined), the max response in assay [6] was 23%. Further, the Potency entry in assay [3] and in assay [4] was “inactive” throughout.
For the compound `COCC(C)N(C(=O)CCl)c1c(C)csc1C` (centres undefined), the max response in assay [6] was -1.03%; in assay [1], -15.8%. The Potency result in assay [2], in assay [3], in assay [4] and in assay [5] was “inactive” each time.
For `CCCCCCCCOC(=O)c1ccccc1C(=O)OCCCCCCCC`, the max response in assay [6] was -1.95%; in assay [1], -2.74% and -18%. Also, the Potency entry in assay [2], in assay [3], in assay [4] and in assay [5] was “inactive” each time.
On to `S=C=S`, for which the figures for the max response in assay [6] and in assay [1] were -5.35% and -4.58%, respectively. Further, the Potency result in assay [2], in assay [3], in assay [4] and in assay [5] was “inactive” in each case.
With `O=Cc1ccco1`, the max response in assay [6] is 5.14%; in assay [1], 6.18%. In addition, the Potency entry in assay [2], in assay [3], in assay [4] and in assay [5] was “inactive” in each case.
On to `Oc1cc(Cl)c(Cl)cc1Cl`, for which the max response in assay [6] is 4.45%; in assay [1], -2.85% and 0.876%. Further, the Potency result in assay [2], in assay [3], in assay [4] and in assay [5] was “inactive” throughout.
As for `ClCC1CO1` (centres undefined), the max response in assay [6] is 11.4%; in assay [1] it was 3.04%. Besides, the Potency result in assay [2], in assay [3], in assay [4] and in assay [5] was “inactive” throughout.
`CC(C)CCON=O`: the max response in assay [6] is -1.81%; in assay [1] it was -5.29%. In addition, the Potency result in assay [2], in assay [3], in assay [4] and in assay [5] was “inactive” each time.
For the compound `ClC=C(Cl)Cl`, the max response was -0.112% in assay [6]; 5.41% and -9.88% in assay [1]. Further, the Potency entry in assay [2], in assay [3], in assay [4] and in assay [5] was “inactive” in each case.
Turning to `C=CCN=C=S`, the max response in assay [6] was -13.2%; in assay [1] it was -7.74%. In addition, the Potency entry in assay [2], in assay [3], in assay [4] and in assay [5] was “inactive” throughout.
As to `N#CC(C#N)=Cc1cc(O)c(O)c(O)c1`, the Potency result in assay [3] and in assay [5] was “inactive” in each case.
For `CCCCCl`, the max response was 3.57% in assay [6] and -0.598% in assay [1]. Moreover, the Potency entry in assay [2], in assay [3] and in assay [5] was “inactive” in each case.
Consider `CCCCCOc1cc2c(cc1-c1cc(/C=C/C(=O)O)ccc1O)C(C)(C)CCC2(C)C`, for which the Potency entry in assay [7] is “inactive”.
On to `C/C=C(\C)C(=O)O[C@H]1[C@H](OC(C)=O)[C@]2(CO)[C@H](O)[C@H](O)[C@]3(C)C(=CCC4[C@@]5(C)CC[C@H](O[C@@H]6O[C@H](C(=O)O)[C@@H](O)[C@H](O[C@@H]7OC[C@H](O)[C@H](O[C@@H]8OC[C@H](O)[C@H](O)[C@H]8O)[C@H]7O)[C@H]6O[C@@H]6O[C@H](CO)[C@@H](O)[C@H](O)[C@H]6O)C(C)(C)C5CC[C@]43C)[C@@H]2CC1(C)C` (some centres undefined), for which the outcome in assay [7] and in assay [5] was “inactive [at 9.29 µM]” in each case.
For the compound `O=C1CCO1`, the max response in assay [6] is 11.4%; in assay [1] it was 5.83%. Further, the Potency entry in assay [2], in assay [4] and in assay [5] was “inactive” throughout.
Take `C[C@@]1(C(=O)O)CC[C@]2(C)CC[C@]3(C)C4=CC(=O)c5cc(O)c(O)cc5[C@]4(C)CC[C@@]3(C)[C@@H]2C1`: the Potency entry in assay [7] and in assay [5] was “inactive” throughout.
As for `O=C(O)C(Cl)(Cl)Cl`, the max response was 5.93% in assay [6]; 7.06% and 1.52% in assay [1]. In addition, the Potency result in assay [2], in assay [4] and in assay [5] was “inactive” throughout.
